In ChEMBL document CHEMBL1961873, “Compounds: GSK PKIS; Assays: Nanosyn kinase panel” (2012):

Key:
[1] = target: T1, Aurora kinase A (Homo sapiens) (UniProt O14965); settings: at 1 µM;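 further: values are mean percent inhibition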
T1 sequence (whole entry): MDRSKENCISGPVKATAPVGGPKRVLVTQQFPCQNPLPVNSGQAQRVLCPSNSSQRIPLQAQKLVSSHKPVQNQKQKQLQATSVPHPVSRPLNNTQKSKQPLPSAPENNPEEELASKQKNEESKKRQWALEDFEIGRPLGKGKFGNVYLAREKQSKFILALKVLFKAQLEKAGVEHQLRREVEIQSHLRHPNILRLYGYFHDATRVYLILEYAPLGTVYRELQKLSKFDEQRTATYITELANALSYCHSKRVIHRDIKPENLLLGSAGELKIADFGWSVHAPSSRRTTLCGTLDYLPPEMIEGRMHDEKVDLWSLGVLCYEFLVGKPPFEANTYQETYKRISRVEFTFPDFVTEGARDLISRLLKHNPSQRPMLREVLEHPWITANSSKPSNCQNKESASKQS

[2] = target: Aurora kinase B (Homo sapiens) (UniProt Q96GD4); settings: at 0.1 µM
[3] = target: Aurora kinase B (Homo sapiens) (UniProt Q96GD4); settings: at 1 µM
[4] = target: T2, Aurora kinase C (Homo sapiens) (UniProt Q9UQB9); settings: at 0.1 µM
T2 sequence (whole entry): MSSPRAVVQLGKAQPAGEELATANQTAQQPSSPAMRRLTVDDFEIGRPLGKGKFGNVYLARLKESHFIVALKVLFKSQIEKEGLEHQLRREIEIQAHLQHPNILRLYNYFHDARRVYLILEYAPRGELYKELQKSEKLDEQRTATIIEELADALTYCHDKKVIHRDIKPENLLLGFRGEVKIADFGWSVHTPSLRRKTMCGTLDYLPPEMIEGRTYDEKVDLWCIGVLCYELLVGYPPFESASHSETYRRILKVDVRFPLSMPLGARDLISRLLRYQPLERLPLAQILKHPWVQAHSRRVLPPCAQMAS

[5] = target: T2, Aurora kinase C (Homo sapiens); settings: at 1 µM
[6] = target: Serine/threonine-protein kinase 10 (Homo sapiens) (UniProt O94804); settings: at 0.1 µM
[7] = target: Serine/threonine-protein kinase 10 (Homo sapiens) (UniProt O94804); settings: at 1 µM
[8] = target: T3, Mitogen-activated protein kinase kinase kinase kinase 2 (Homo sapiens) (UniProt Q12851); settings: at 0.1 µM
T3 sequence (whole entry): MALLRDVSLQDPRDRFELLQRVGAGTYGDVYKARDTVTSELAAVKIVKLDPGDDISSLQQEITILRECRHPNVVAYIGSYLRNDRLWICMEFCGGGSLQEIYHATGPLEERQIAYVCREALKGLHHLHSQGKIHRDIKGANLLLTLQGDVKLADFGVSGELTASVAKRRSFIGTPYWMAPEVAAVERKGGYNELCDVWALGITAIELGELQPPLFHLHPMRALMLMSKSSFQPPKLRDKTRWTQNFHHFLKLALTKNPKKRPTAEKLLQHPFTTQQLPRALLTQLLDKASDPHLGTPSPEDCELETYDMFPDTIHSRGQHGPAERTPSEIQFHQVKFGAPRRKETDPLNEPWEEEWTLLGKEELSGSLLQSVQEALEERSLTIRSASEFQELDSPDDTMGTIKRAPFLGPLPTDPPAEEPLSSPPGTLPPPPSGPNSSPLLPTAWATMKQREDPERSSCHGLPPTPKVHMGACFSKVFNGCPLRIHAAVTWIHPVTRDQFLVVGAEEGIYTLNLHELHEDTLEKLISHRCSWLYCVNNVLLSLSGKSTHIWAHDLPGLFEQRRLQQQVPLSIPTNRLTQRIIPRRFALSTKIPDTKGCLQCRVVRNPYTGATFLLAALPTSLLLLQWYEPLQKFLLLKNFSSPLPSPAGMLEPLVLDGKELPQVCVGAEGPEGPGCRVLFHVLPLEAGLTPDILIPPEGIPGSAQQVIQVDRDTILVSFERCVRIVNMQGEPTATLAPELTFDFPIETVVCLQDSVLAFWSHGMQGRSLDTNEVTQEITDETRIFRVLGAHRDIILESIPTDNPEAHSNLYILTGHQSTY

[9] = target: T3, Mitogen-activated protein kinase kinase kinase kinase 2 (Homo sapiens); settings: at 1 µM
[10] = target: Mitogen-activated protein kinase kinase kinase kinase 4 (Homo sapiens) (UniProt O95819); settings: at 0.1 µM
[11] = target: Mitogen-activated protein kinase kinase kinase kinase 4 (Homo sapiens) (UniProt O95819); settings: at 1 µM
[12] = target: Dual specificity mitogen-activated protein kinase kinase 1 (Homo sapiens) (UniProt Q02750); settings: at 0.1 µM
[13] = target: Dual specificity mitogen-activated protein kinase kinase 1 (Homo sapiens) (UniProt Q02750); settings: at 1 µM
[14] = target: Misshapen-like kinase 1 (Homo sapiens) (UniProt Q8N4C8); settings: at 0.1 µM
[15] = target: Misshapen-like kinase 1 (Homo sapiens) (UniProt Q8N4C8); settings: at 1 µM
[16] = target: T4, Serine/threonine-protein kinase 4 (Homo sapiens) (UniProt Q13043); settings: at 0.1 µM
T4 sequence (whole entry): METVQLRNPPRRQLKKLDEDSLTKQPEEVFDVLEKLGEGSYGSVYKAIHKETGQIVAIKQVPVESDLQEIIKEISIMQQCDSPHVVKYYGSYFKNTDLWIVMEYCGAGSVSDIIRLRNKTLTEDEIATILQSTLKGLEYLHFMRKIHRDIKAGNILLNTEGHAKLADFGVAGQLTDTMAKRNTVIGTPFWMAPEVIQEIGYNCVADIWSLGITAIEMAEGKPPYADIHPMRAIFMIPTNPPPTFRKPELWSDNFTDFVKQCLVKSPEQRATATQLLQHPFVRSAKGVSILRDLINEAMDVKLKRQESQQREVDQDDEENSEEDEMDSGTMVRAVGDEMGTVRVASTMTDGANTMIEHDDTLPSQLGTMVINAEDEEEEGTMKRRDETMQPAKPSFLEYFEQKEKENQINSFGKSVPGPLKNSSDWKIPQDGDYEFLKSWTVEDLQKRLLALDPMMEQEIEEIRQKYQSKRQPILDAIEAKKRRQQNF

[17] = target: T4, Serine/threonine-protein kinase 4 (Homo sapiens); settings: at 1 µM
[18] = target: T5, Serine/threonine-protein kinase 3 (Homo sapiens) (UniProt Q13188); settings: at 0.1 µM
T5 sequence (whole entry): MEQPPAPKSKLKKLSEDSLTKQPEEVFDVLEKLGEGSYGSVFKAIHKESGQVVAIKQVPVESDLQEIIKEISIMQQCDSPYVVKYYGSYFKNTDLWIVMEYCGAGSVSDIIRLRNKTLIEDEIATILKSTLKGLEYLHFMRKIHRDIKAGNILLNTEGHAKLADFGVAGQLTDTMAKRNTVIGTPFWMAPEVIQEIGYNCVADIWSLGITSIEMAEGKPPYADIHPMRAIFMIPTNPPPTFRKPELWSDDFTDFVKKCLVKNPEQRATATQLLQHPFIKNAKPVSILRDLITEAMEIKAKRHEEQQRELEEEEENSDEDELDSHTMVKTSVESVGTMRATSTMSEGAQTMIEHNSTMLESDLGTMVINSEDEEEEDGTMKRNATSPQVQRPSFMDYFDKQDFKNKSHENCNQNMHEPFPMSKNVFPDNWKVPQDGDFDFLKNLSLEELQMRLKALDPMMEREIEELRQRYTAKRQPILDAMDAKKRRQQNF

[19] = target: T5, Serine/threonine-protein kinase 3 (Homo sapiens); settings: at 1 µM
[20] = target: Serine/threonine-protein kinase 26 (Homo sapiens) (UniProt Q9P289); settings: at 0.1 µM
Chain of Serine/threonine-protein kinase 26 (Homo sapiens) (Q9P289 2-416 limits assumed): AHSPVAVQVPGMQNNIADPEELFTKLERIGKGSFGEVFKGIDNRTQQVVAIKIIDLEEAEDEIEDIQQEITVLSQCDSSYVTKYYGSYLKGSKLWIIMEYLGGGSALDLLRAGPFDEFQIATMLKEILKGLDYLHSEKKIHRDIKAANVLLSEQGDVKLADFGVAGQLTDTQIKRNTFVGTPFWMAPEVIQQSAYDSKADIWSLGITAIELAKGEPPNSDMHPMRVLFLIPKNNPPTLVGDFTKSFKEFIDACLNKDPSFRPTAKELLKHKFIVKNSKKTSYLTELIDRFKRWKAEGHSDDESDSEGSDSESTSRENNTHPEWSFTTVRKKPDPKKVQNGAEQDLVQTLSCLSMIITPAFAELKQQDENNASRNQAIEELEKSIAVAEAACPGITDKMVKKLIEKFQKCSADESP

Chain of Serine/threonine-protein kinase 10 (Homo sapiens) (O94804 whole entry, looked up): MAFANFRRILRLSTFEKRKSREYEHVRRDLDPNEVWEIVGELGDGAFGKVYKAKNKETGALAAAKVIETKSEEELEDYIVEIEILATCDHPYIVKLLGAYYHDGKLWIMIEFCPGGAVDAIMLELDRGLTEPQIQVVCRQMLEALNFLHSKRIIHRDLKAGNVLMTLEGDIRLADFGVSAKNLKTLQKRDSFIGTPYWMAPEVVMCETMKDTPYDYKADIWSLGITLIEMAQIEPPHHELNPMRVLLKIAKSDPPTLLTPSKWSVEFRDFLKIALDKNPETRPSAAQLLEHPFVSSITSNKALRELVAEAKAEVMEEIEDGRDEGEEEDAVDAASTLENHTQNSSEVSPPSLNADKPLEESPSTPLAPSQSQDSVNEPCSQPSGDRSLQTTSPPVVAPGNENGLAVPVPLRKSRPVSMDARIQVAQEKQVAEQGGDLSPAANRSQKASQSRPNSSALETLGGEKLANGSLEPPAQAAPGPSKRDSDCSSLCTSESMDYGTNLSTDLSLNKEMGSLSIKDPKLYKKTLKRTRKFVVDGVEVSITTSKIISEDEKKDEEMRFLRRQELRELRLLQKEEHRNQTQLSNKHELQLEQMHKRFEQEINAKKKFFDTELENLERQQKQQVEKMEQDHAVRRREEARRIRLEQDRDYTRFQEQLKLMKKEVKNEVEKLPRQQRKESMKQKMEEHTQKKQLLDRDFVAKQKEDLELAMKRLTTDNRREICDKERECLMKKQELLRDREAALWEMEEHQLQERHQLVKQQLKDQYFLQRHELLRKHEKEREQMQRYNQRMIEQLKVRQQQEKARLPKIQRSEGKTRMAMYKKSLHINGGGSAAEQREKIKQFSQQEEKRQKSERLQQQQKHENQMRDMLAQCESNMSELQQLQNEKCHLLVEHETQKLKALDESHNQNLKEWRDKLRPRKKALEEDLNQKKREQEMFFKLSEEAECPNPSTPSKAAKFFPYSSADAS
Chain of Mitogen-activated protein kinase kinase kinase kinase 4 (Homo sapiens) (O95819 2-1239 limits assumed): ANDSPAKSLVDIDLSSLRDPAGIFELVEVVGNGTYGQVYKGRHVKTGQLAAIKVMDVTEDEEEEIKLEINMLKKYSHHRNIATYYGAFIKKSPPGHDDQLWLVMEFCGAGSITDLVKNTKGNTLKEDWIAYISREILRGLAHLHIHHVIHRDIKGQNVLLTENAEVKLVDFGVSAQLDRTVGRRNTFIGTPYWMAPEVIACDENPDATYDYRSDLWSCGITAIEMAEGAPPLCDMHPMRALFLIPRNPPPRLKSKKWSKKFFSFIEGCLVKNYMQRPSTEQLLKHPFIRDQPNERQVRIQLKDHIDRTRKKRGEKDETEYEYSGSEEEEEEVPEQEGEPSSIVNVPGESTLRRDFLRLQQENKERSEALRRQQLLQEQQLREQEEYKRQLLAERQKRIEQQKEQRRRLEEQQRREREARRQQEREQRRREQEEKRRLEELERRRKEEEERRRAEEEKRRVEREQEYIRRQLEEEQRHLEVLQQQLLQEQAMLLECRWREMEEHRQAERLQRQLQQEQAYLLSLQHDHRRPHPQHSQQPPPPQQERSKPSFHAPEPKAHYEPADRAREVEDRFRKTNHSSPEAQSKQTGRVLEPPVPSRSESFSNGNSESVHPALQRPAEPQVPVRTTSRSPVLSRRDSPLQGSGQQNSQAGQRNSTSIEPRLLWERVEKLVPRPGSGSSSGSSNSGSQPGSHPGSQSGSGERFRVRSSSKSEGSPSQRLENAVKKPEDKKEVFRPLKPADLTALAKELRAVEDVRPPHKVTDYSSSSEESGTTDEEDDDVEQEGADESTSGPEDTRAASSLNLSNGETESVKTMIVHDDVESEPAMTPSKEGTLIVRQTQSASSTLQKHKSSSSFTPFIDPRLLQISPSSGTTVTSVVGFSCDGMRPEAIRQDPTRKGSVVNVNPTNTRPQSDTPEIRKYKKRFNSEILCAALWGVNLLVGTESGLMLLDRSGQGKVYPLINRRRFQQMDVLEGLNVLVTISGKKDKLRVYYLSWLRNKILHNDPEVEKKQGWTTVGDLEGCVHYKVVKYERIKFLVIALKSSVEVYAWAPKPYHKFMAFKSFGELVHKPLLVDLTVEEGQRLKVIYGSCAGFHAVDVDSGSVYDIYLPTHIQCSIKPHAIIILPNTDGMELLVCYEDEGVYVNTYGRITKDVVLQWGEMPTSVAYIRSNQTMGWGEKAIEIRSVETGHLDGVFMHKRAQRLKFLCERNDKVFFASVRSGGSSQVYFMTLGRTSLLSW
Chain of Aurora kinase B (Homo sapiens) (Q96GD4 whole entry): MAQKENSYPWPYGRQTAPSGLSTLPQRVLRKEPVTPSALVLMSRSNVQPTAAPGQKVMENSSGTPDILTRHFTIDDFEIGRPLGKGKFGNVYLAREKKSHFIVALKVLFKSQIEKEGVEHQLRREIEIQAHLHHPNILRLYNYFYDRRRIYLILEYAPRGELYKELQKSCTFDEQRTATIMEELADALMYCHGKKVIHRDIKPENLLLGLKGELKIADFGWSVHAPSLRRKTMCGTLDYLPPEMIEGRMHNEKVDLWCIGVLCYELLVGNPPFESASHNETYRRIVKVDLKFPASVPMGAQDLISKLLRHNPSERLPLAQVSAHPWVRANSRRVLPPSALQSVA
Chain of Dual specificity mitogen-activated protein kinase kinase 1 (Homo sapiens) (Q02750 whole entry): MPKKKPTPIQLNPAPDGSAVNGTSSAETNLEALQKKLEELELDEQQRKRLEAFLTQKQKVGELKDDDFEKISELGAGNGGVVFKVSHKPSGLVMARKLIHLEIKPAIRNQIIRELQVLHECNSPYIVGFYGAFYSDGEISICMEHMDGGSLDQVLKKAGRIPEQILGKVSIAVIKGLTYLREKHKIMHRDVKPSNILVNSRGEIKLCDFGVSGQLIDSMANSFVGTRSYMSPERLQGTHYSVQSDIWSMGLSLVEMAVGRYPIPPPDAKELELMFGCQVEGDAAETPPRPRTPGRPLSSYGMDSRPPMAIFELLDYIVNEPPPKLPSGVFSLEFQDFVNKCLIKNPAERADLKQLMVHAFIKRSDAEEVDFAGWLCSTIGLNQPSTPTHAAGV
Chain of Misshapen-like kinase 1 (Homo sapiens) (Q8N4C8 whole entry, looked up): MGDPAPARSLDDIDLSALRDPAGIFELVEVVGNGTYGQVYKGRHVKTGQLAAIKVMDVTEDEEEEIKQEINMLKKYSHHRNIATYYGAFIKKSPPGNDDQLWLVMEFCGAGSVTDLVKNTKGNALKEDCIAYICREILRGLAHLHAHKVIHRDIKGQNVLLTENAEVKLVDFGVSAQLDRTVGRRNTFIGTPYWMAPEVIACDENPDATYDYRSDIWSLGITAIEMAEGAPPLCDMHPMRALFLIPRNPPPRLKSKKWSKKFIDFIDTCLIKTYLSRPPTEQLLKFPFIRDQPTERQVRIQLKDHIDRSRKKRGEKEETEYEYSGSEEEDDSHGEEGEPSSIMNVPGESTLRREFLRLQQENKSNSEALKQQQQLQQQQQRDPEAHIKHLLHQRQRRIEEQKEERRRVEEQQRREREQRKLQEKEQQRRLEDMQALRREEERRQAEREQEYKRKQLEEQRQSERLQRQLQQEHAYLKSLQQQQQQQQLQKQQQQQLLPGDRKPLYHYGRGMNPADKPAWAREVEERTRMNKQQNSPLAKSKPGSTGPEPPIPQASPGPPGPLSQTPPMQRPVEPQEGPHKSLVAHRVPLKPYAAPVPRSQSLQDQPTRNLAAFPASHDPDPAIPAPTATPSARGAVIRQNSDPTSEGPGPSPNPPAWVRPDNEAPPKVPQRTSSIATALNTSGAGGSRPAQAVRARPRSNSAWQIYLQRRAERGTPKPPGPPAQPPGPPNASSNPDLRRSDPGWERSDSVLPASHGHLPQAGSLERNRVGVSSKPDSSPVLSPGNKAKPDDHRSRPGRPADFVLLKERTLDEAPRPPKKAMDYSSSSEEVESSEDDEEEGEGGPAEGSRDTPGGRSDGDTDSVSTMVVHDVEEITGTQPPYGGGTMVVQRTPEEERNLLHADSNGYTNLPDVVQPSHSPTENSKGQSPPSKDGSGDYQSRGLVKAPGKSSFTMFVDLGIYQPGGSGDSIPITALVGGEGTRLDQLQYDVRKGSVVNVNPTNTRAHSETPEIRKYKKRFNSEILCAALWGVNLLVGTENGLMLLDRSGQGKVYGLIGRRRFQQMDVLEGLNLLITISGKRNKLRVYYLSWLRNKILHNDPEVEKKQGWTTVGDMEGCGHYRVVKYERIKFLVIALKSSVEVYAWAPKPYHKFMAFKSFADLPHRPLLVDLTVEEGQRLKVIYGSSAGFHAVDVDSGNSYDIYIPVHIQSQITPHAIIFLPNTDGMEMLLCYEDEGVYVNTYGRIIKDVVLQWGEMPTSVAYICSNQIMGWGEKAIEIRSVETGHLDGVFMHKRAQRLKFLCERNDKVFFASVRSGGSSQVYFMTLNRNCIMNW

Compound | inhibition [1] | inhibition [2] | inhibition [3] | inhibition [4] | inhibition [5] | inhibition [6] | inhibition [7] | inhibition [8] | inhibition [9] | inhibition [10] | inhibition [11] | inhibition [12] | inhibition [13] | inhibition [14] | inhibition [15] | inhibition [16] | inhibition [17] | inhibition [18] | inhibition [19] | inhibition [20]
COc1ccc(-c2nn3ncccc3c2-c2ccnc(Nc3ccc4c(c3)OCCO4)n2)cc1 | 63.2% | 3.61% | 17.4% | 6.73% | 46.8% | 11.2% | 55.1% | 0.69% | 4.16% | 0.61% | 9.82% | 0.5% | 1.59% | 3.01% | 7.26% | -0.55% | 1.99% | -0.94% | -0.28% | 0.86%
COc1cccc(-n2ncc3c(N/N=C/c4ccc(F)cc4)ncnc32)c1 | 18.5% | 4.02% | 12.9% | 2.64% | 3.29% | 6.75% | 10.9% | 0.43% | 0.63% | 5.23% | 21.2% | 4.9% | 3.13% | 7.39% | 17.2% | 7.56% | 9.41% | 9.36% | 9.98% | -1.54%
O=C(Nc1n[nH]c2cc(-c3ccc(F)cc3)ccc12)C1CC1 | 12.8% | 2.7% | 6.25% | 0.6% | 6.95% | 3.84% | 8.91% | 1.48% | 5.08% | 20.1% | 70.1% | 3.48% | 3.42% | 16.2% | 56% | 2.34% | 4.72% | 2.91% | 4.55% | -1.43%
CS(=O)(=O)CCNCc1ccc(-c2ccc3ncnc(Nc4ccc(OCc5ccccc5)c(C(F)(F)F)c4)c3c2)o1 | 2.77% | 1.73% | 3.4% | -0.38% | 2.61% | 5.07% | 8.24% | 0.85% | 1.46% | 2.98% | 4.73% | 3.83% | 3.81% | 5.41% | 5.83% | 2.67% | 3.71% | 4.04% | 4.03% | -1.35%
COc1cc(N2CCN(C(C)C)CC2)ccc1Nc1nc(Nc2ccc(F)cc2C(N)=O)c2cc[nH]c2n1 | 4.58% | 2.99% | 2.23% | 0.8% | 2.67% | 3.31% | 11.8% | 4.5% | 31.1% | 18.1% | 68.1% | 2.21% | 15.6% | 14.2% | 55% | 5.27% | 25.2% | 4.27% | 10.3% | 0.23%
COc1ccc(-c2cc(-c3c[nH]nc3-c3ccccn3)ccn2)cc1 | 5.58% | 4.41% | 5.71% | 2.12% | -1.66% | 5.75% | 8.57% | 1.74% | 2.15% | 35.5% | 80.3% | 6.36% | 4.25% | 24.6% | 72.7% | 7.65% | 10.6% | 9.35% | 10.1% | -2.95%
Fc1ccc(-c2cc(-c3c[nH]nc3-c3ccccn3)ccn2)cc1 | 4.79% | 2.48% | 5.17% | -0.57% | -4.87% | 6.15% | 11.2% | -0.05% | 1.6% | 13.7% | 59.6% | 5.25% | 3.85% | 10.7% | 44.4% | 4.5% | 6.92% | 6.43% | 7.79% | -0.73%
COC(=O)c1sc(-n2cnc3cc(OC)c(OC)cc32)cc1OCc1ccccc1C(F)(F)F | 32.2% | 13.9% | 54.5% | 5.23% | 54.9% | 6.81% | 21.6% | -0.16% | 3.42% | 6.34% | 10.1% | 5.37% | 4.96% | 5.47% | 11.2% | 4.68% | 9.69% | 5.78% | 9.15% | -1.48%
c1ccc(COc2ccc(Nc3ncnc4ccc(-c5ccco5)cc34)cc2)cc1 | 3.53% | 1.9% | 4.9% | 0.82% | 6.4% | 3.53% | 5.39% | 2.84% | 2.66% | 2.01% | 6.14% | 1.63% | 1.55% | 4.04% | 3.27% | -0.04% | 0.76% | 0.84% | 1.9% | 1.19%
CNC(=O)c1cccc(C#Cc2cncnc2Nc2ccc(OCc3cccc(F)c3)c(Cl)c2)c1 | 11.8% | -0.67% | 4.77% | 1.94% | -5.97% | 0% | 4.51% | -1.31% | 0.34% | -0.86% | 5.4% | 0.1% | 1.05% | -0.5% | 5.14% | 4.83% | 8.84% | 5.85% | 7.85% | 0.31%
c1cc(-c2cnn3nc(N4CCOCC4)ccc23)nc(NC2CC2)n1 | 22% | 7.41% | 46.8% | 7.39% | 75.5% | 5.74% | 12.1% | -0.22% | 5.78% | 6.38% | 20.9% | 4.84% | 9.33% | 4.94% | 13.9% | 7.25% | 10.3% | 8.19% | 8.11% | -0.92%
N#Cc1c(NC(=O)c2ccc(F)cc2)sc2c1CCCC2 | 0.18% | 2.3% | 1.27% | 0.83% | -4.93% | 3.11% | 6.81% | 0.12% | 1.05% | 1.93% | 5.3% | 1.23% | 1.68% | 2.23% | 4.89% | -0.35% | 2.59% | 0.16% | 3.36% | -0.1%
CCOc1ccc2c(-c3ccnc(Nc4cccc(C(F)(F)F)c4)n3)cnn2n1 | 7.68% | 6.17% | 9.87% | 2.6% | 12.5% | 4.81% | 12.9% | 0.42% | 6.12% | 0.65% | 4.83% | 2.29% | 0.44% | 3.9% | 7.19% | 3.72% | 3.98% | 5.61% | 6.48% | 0.02%
